The source of these data is PubChem BioAssay AID1259422 (The Scripps Research Institute Molecular Screening Center, 2018).

“And” between values parts separate entries of the source, which are not always exact repeats. Identical values can stand only once. Hit rate of the full screen: of about 640,000 compounds, about 9,300 (1.5%) were called active. For the sample, actives were picked, then their nearest neighbours and some compounds at random. Values without a mark were called inactive. No stated cut-off is given here; in the data, active means inhibition above about 32%; inactive means the rest.

The nature of the test: TEAD-YAP interaction inhibition, primary screen, TEAD-YAP interaction inhibitor project, luminescence, HEK-TIYL cells (AID 1259422).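 Further: 0% = median of test compound wells and 100% = reference inhibitor wells.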 The following applies: TEAD-Gal4/YAP UAS-luciferase luminescence, at 9.12 µM, hits give high values.
`CC(C)(C)c1nc2ccccc2c2nn(CC(=O)N3CCNC(=O)C3(C)C)c(=O)n12`: the inhibition is -10.6%.

For the compound `c1ccc(Oc2ccc(-c3cnn4c(NCCCN5CCOCC5)ccnc34)cc2)cc1`, the inhibition was 42% (active).

`COC(=O)CCCC(=O)N1CCOCCOCCN(C(=O)CCCC(=O)OC)CCOCCOCC1`: the inhibition was 7.88%.

On to `O=C(Cn1cc([N+](=O)[O-])cn1)Nc1ccc(-c2noc(-c3ccccc3F)n2)cc1`, for which the inhibition was -22%.

Consider `O=C(O)/C(=C\c1ccccc1)NC(=O)c1ccc(Br)cc1`, for which the inhibition was -2.04%.

`CS(=O)(=O)c1ncc(Cl)c(C(=O)Nc2nc3ccc(F)cc3s2)n1`: the inhibition was -10.7%.

In the case of `CCOc1ccccc1CN1CCOc2ccc(C(O)c3cccnc3)cc2C1` (stereo not given), the inhibition is 5.37%.

For `O=C(NCc1ccon1)c1cccc(OC2CCN(C(=O)C3CC3)CC2)c1`, the inhibition was -8.88%.

On to `COc1ccccc1-c1cc2nc(C)c(CCC(=O)O)c(C)n2n1`, for which the inhibition was 48.5% (active).

As for `Cc1cccc(C(=O)Nc2sc3c(c2C(=O)Nc2ccccn2)CCCC3)c1`, the inhibition was -4.61%.

As for `CN(Cc1ccccc1)CC(O)COc1ccc(CNCCN2CCCCC2)cc1` (stereo not given), the inhibition was 3.88%.

With `CC[C@H]1CN2CCc3cc(OC)c(OC)cc3[C@@H]2C[C@@H]1C[C@H]1NCCc2cc(OC)c(OC)cc21`, the inhibition was 99.4% (active) and 101% (active).

On to `C=CCn1c(C)cc(C2=NNC(=NCC)SC2)c1C`, for which the inhibition was 99.6% (active).

For the compound `CCN1CCN(C2=C(Cl)C(=O)N(c3cccc(C(=O)OC)c3)C2=O)CC1`, the inhibition was 23.4%.

In the case of `CCOC(=O)C1=C(C)NC2=C(C(=O)CC(C)(C)C2)C1c1cccs1` (stereo not given), the inhibition is 7.66%.

As to `Cc1c(C(=O)N2CCN(c3ccc(F)cc3)CC2)sc2ncnc(N(C)c3ccccc3)c12`, the inhibition was 6.56%.

Turning to `CN1CCN(S(=O)(=O)c2ccc(Sc3ccc(Br)cc3)c(C(=O)O)c2)CC1`, the inhibition was -2.07%.

In the case of `C=CCNC(=O)C1CCCN1S(=O)(=O)c1ccc(Cl)cc1` (stereo not given), the inhibition was 57.2% (active).

For `COC(=O)c1cc(NC(=O)Nc2cc(Cl)ccc2OC)cc(C(=O)OC)c1`, the inhibition is 0.04%.

For `CC(=O)Nc1ccc(NC(=O)c2sc3nc4c(cc3c2N)CCCCCC4)cc1`, the inhibition is -8.57%.

Regarding `O=C(O)CCCCCN1C(=O)/C(=C/c2ccc3c(c2)OCO3)SC1=S`, the inhibition is 43.9% (active).

Regarding `c1ccc(OCCn2ncc3c(N4CCCC4)ncnc32)cc1`, the inhibition was 81% (active).

Turning to `CCOC(=O)C1=C(NC(=S)NC(=O)c2ccccc2)c2ccccc2CC1(CC)CC`, the inhibition is 51.5% (active).

Turning to `CCOc1ccc(C2C(C#N)=C(N)N(N(C)C)C3=C2C(=O)CC(c2ccccc2)C3)cc1` (stereo not given), the inhibition was 17.9%.

For `CCOC(=O)c1ccc(NC(=O)N2CCN(c3nc(-c4ccccc4)cs3)CC2)cc1`, the inhibition was -7.79%.

On to `COc1cc(/C=N/N=C2/NC(=O)CS2)ccc1OC(=O)c1ccccc1C`, for which the inhibition was 3.4%.

Turning to `O=C(Cc1ccc(Cl)c(Cl)c1)N1CCC(O)(c2ccccn2)CC1`, the inhibition is 0.43%.

On to `Cc1ccc(-c2ncn(-c3ccc(Nc4nccc(-c5cc(F)cc(N6CCOCC6)c5)n4)cc3)n2)nc1`, for which the inhibition is 8.1%.

Take `O=C(Cc1cccc(Cl)c1)NCc1ccccc1`: the inhibition is -42.3%.

On to `COc1ccc2nc3c(nc2c1)C(=O)c1ccccc1C3=O`, for which the inhibition was -19.6%.

Take `Cc1cc(/C=C2/C(=N)N3C=CSC3=NC2=O)c(C)n1-c1ccccc1F`: the inhibition is 86.4% (active).

On to `Cc1nc2ccccn2c1CN1CCN(CC(O)COCc2ccc(Cl)cc2)CC1` (stereo not given), for which the inhibition is 22.8%.

Consider `O=C(O)c1cccc(-c2cnc3ccc(NCc4ccc(F)cc4)nn23)c1`, for which the inhibition was -7.03%.

As for `Cc1cccc(NC(=O)c2ccc(C)c(S(=O)(=O)N3CCCC3)c2)c1`, the inhibition is -31.9%.

For `C/C(=N\NC(=O)c1ccccc1I)c1ccc(O)cc1`, the inhibition was -8.63%.

`Cc1cc(C(=O)COC(=O)C(CC(C)C)NC(N)=O)c(C)n1Cc1cccs1` (stereo not given): the inhibition is 66.1% (active).

For the compound `COCCOC(=O)C1=C(C)NC2=C(C(=O)CC(c3cccs3)C2)C1c1ccc(C)s1` (stereo not given), the inhibition was 16% and 7.86%.

Take `Cc1cc(N2CCCCC2)nc(NCCNC(=O)C2CCCO2)n1` (stereo not given): the inhibition is 42.3% (active).

Consider `Oc1ccc(CCNc2nc(NCCN3CCOCC3)nc3c2ncn3-c2ccsc2)cc1`, for which the inhibition is 34.3% (active).

Take `O=C(CSc1cccc2cccnc12)N/N=C/c1cccnc1`: the inhibition was 46.5% (active).

For the compound `Brc1ccc(C2=CC(c3cccc(Br)c3)n3ncnc3N2)cc1` (stereo not given), the inhibition is 3.83%.

Consider `COc1cccc2cc(C(=O)Nc3cccc4ccccc34)c(=N)oc12`, for which the inhibition was -5.43%.

`COc1cc(C(=O)N/N=C\c2ccc(-c3cccc(C(=O)O)c3)o2)cc(OC)c1OC`: the inhibition is 64.9% (active).

Take `Cc1ccc(Nc2nc(N/N=C/c3ccccc3O)nc(N3CCOCC3)n2)cc1Cl`: the inhibition is -11%.

For `CCCCNC(=O)C(=O)NCC1COc2ccccc2O1` (stereo not given), the inhibition is -0.58%.

Regarding `Cc1ccc(-c2nc(-c3ccccc3Cl)no2)cc1`, the inhibition is -58.6%.

Take `CCOc1ccc(-c2nc(-c3cccc([N+](=O)[O-])c3)no2)cc1`: the inhibition was -19.3%.

`COc1ccc2c(c1OC)C(=O)N(c1ccc(O)cc1)C2`: the inhibition is 67.1% (active).

Consider `Cn1c(=O)c2c(nc(N(CCO)CCO)n2Cc2cccc3ccccc23)n(C)c1=O`, for which the inhibition was -5.12%.

As for `COc1ccc(C(=O)N/N=C(\C)CC(=O)Nc2ccccc2)c(OC)c1`, the inhibition was -36.2%.

In the case of `NC(=O)c1ccc(-c2nc(NCCO)c3ncn(-c4ccsc4)c3n2)cc1`, the inhibition is 18.6%.

Take `CCN1CCSc2ccc(C(=O)NCCCOC)cc21`: the inhibition was 0.64%.

For the compound `Cn1c(=O)c(=O)n(C)c2cc(S(=O)(=O)N3CCCc4ccccc43)ccc21`, the inhibition was -1.32%.

Consider `OCCNCCCOc1ccc(I)cc1`, for which the inhibition was 15.9%.

On to `COC(=O)/C=C1\Nc2ccccc2OC1=O`, for which the inhibition is -5.86%.

In the case of `Cc1cnc(Nc2ccc(N3CCOCC3)cc2)nc1NCc1cccc(C(F)(F)F)c1`, the inhibition was 67.6% (active).

Turning to `N#Cc1ccccc1N=c1oc2ccccc2cc1-c1nc2ccccc2[nH]1`, the inhibition was -44.7%.

Regarding `CC(C)C(=O)NCC1CCC2(CCN(Cc3nc(-c4ccccc4)cs3)CC2)O1` (stereo not given), the inhibition was 96.7% (active).

With `COc1ccc(C2C=C(c3ccc(OC(F)F)cc3)Nc3ncnn32)cc1` (stereo not given), the inhibition is -77.6%.

Consider `COc1cccc(NC(=O)Cn2c3ccccc3c(=O)c3cc(Cl)ccc32)c1`, for which the inhibition is 1.55%.

With `COc1ccc2cc(C)c3nn(CN4CCOCC4)c(=O)n3c2c1`, the inhibition is 1.32%.

As for `CCOc1ccc(NC(=O)C2=C(C)NC(=O)NC2c2ccc(Cl)cc2)cc1` (stereo not given), the inhibition was 11%.

Regarding `COc1ccc(-c2cc(C(=O)Nc3ccccc3)c3ccccc3n2)cc1`, the inhibition is -2.31%.

Consider `Cn1c2ccccc2n2cc(-c3ccc([N+](=O)[O-])cc3)nc12`, for which the inhibition is -27.1%.

With `NC(=O)C(C(N)=O)C1OC(=O)C(Cl)=C1Cl` (stereo not given), the inhibition was 0.04%.

For `NC(=O)c1c(NC(=O)c2ccc(Br)o2)sc2c1CCCC2`, the inhibition was 3.19%.

With `CCN=C1SC(CC(=O)Nc2ccccc2SC)C(=O)N1CC` (stereo not given), the inhibition is -3.27%.

Turning to `COc1cccc(/C=N/NC(=O)/C(=C/c2ccccc2)NC(=O)c2ccccc2)c1O`, the inhibition is 21.1%.

Turning to `c1ccc(-n2cnc(-c3ccnc(Nc4ccc(N5CCOCC5)cc4)c3)n2)cc1`, the inhibition was -7.29%.

With `Cc1ccc(CCC(=O)Nc2ncc(Cc3cc(Cl)ccc3Cl)s2)o1`, the inhibition was 43.6% (active).

For the compound `COc1ccc(OC)c(NC(=O)CSc2nc3cc(OC)ccc3cc2C#N)c1`, the inhibition was 6.71%.

Take `CC1=C(C(=O)NCc2cccs2)C2(CCCCC2)OC1=O`: the inhibition was 13.8%.

For `CCOc1cc(/C=C2/C(=N)N3N=C(CC)SC3=NC2=O)cc(Cl)c1OCCOc1ccccc1`, the inhibition was -11.5%.

For the compound `O=C1c2cccnc2C(=O)N1CNc1ccccc1`, the inhibition is 2.66%.

`COc1ccccc1NC(=O)Cn1cnc2sc(C(=O)Nc3ccc(F)cc3Cl)c(C)c2c1=O`: the inhibition is 10.1%.

`O=C(NC(=O)c1ccccn1)NC(c1ccccc1)c1ccccc1`: the inhibition is -3.05%.

Take `COc1ccc(C2=NOC(C(=O)NCc3ccco3)C2)cc1OC` (stereo not given): the inhibition was 46.8% (active).

For `O=C(CNC1CCCC1)NCc1ccc2c(c1)OCO2`, the inhibition is -2.55%.

Take `CC(NC(=O)COC(=O)c1cccc(NS(C)(=O)=O)c1)C12CC3CC(CC(C3)C1)C2` (stereo not given): the inhibition is -4.62%.

Turning to `CC1=CCC(C(=O)O)C(C(=O)Nc2nc3ccc(C)cc3s2)C1` (stereo not given), the inhibition is -1.36%.

For `Cc1c(C(=O)Nc2ccc(F)cc2F)sc2ncnc(N3CCc4ccccc4C3)c12`, the inhibition is 12.9%.

Take `O=C(COC(=O)CSCc1c[nH]c(=O)[nH]c1=O)Nc1nc(-c2ccccc2)cs1`: the inhibition is -38%.

As to `COc1ccc(CSc2n[nH]c(C)n2)cc1Cl`, the inhibition is 44.5% (active).

For the compound `CCOC(=O)c1c(NC(=O)/C=C/C(=O)O)sc(C)c1C`, the inhibition is 28.1%.

On to `O=C(Nc1ccccn1)c1cc2c(s1)CCCC2`, for which the inhibition was 93.2% (active).

`CNC(=O)C(=O)Nc1cc(OC)ccc1OC`: the inhibition was 10.2%.

In the case of `CCCCCCCN1C(=O)c2c(Cl)c(Cl)c(Cl)c(Cl)c2C1=O`, the inhibition is 5.39%.

For the compound `COC(=O)c1c(C)[nH]c(C(=O)/C(C#N)=C/c2cccnc2)c1C`, the inhibition was -3.19%.

As for `CCOC(=O)c1ccc(NC(=O)CSc2nnnn2-c2ccc([N+](=O)[O-])cc2)cc1`, the inhibition was -1.87%.

Take `CCOC(=O)C1(CCOc2ccccc2)CCN(Cc2cnn(C(C)C)c2)CC1`: the inhibition was 10.3%.

One may read the inhibition as the relative decrease from the control value, in per cent.
